Shown is part of a subset that was picked to be rich in hits.
CD40 NFkB inh: inhibitors of CD40-induced NF-kB signaling, primary screen, BL2 cells, luciferase reporter, single point; CD40L-induced, 4 h; inhibition, % at 10 µM; 83,000 tested, 0.94% active; AID 1053188, 2014;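 active means mean inhibition of at least 50% with a set share of replicates also reaching that level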;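 further: 0% = neutral control wells and 100% = IKK inhibitor VII at 50 µM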
* = called active by the depositor; + = active, no number; [ ] = dose if it differs, or a comment.

SMILES	CD40 NFkB inh
CCCNC(=O)Cn1cc(S(=O)(=O)N2CCCC2)c(S(=O)(=O)N2CCCC2)c1	-1
CCCn1c(C)cc(C(=O)Cn2nnc3ccccc3c2=O)c1C	24
CCS(=O)(=O)N1CCCCN2[C@@H](CO)[C@H](c3ccc(-c4ccccc4F)cc3)[C@@H]2C1	3[25 µM]
CCc1ccccc1NC(=O)CN1CCN(C(=O)C(C)NC(=O)c2ccc(Cl)cc2)CC1 (stereo not given)	0
Cc1ccc(S(=O)(=O)N2CCCCC2)cc1NC(=O)CNc1ccccc1N1CCCC1=O	6
N#C[C@H]1[C@H](c2ccc(C#Cc3ccccc3F)cc2)[C@@H](CO)N1C(=O)c1cccnc1	70*[25 µM]
CCCNC(=O)N1CC[C@@H]2[C@@H](CO)N(C)c3ccc(-c4cccc(OC)c4)cc3[C@@H]21	8[25 µM]
O=C(c1cc2ccccc2o1)N1CCCC1	-16
N#CCCN/N=C(\Cc1nc2ccccc2[nH]1)c1ccccc1	-66
COc1ccccc1CNC(=O)C(C)n1nc(C)c2c(C)n(-c3ccccc3)nc2c1=O (stereo not given)	3
O=C1CCCCC1Sc1nnc(-c2ccc3c(c2)OCO3)o1 (stereo not given)	95*
CCOc1cc(N2CCOCC2)c(OCC)cc1NC(=O)CN1CCc2ccccc2C1	-2
O=C(CNc1cccc([N+](=O)[O-])c1)N1CCN(S(=O)(=O)c2ccc(Cl)cc2)CC1	7
CN1c2ccccc2Oc2nnc(Cl)cc21	-5
NCc1c(O)ccc2ccccc12	-3
O=C(Nc1ccc(C(F)(F)F)cc1)N1C[C@@H]2N[C@H](C1)C2c1ccc(-c2cccc(F)c2)cc1 (stereo not given in full)	70*
CO[C@H](CN(C)S(=O)(=O)c1ccc(Cl)cc1)[C@H](C)CN(Cc1ccccc1Cl)[C@@H](C)CO	14
CCOc1ccccc1NC(=O)CCN(c1ccc(C)cc1)S(=O)(=O)c1ccccc1	14
N#Cc1cccc(-c2ccc(C3[C@@H]4CN(S(=O)(=O)c5ccc(F)cc5)C[C@H]3N4)cc2)c1 (stereo not given in full)	-6
CC(=O)Nc1nccc(-c2cc(-c3ccccc3)no2)n1	-90
Cc1ccc(S(=O)(=O)N2CCCCC2)cc1NC(=O)CNc1ccc(C(F)(F)F)cc1	6
CO[C@@H]1CC[C@H]2CCOc3c(C#N)cccc3C(=O)N(C)CCCC(=O)N(C)C[C@H]1O2	8[25 µM]
Brc1cnc(OCc2ccccc2)nc1OCc1ccccc1	5
CC(=NNC(=S)N1CCN(C2CCCCCC2)CC1)c1ccccn1	51*
CCC(=O)N(CC)C[C@@H]1[C@@H](c2ccc(-c3ccccc3)cc2)[C@H](CO)N1C(C)=O	-2[25 µM]
SMILES	CD40 NFkB inh
O=C(C[C@@H]1CC[C@H](NC(=O)C2CCOCC2)[C@H](CO)O1)NCC1CCCCC1	-1[25 µM]
CC(C)Cc1nnc(NC(=O)CSc2nc(O)c(-c3ccccc3)c(=O)[nH]2)s1	9
Cc1cc(C)c2c(=O)[nH]n(C3CC(C)N(C)CC3C)c2n1 (stereo not given)	-18
C[C@@H]1CN([C@H](C)CO)C(=O)c2c(c3ccccc3n2C)-c2ccccc2CO[C@@H]1CN(C)S(=O)(=O)c1cccc(F)c1	-8
CCNC(=O)C(=O)c1c(-c2ccccc2)[nH]c2ccccc12	19
C[C@@H]1CN([C@H](C)CO)C(=O)c2c(c3ccccc3n2C)-c2ccccc2CO[C@H]1CN(C)Cc1ccccc1C(F)(F)F	45[25 µM]
COc1ccc2c3c([nH]c2c1)[C@@H](CO)N(CC1CC1)CC31CN(Cc2cc(F)ccc2F)C1	14[25 µM]
CCCCC(CC)C(=O)Nc1ncc([N+](=O)[O-])s1 (stereo not given)	8
O=C(CN1C(=O)c2cccc([N+](=O)[O-])c2C1=O)OCC(=O)N1CCCCC1	61*
CC(=O)N=C1SC2CS(=O)(=O)CC2N1c1ccccc1Cl (stereo not given)	2
c1ccc(OCC2CCNCC2)nc1	7
CCn1c(O)c(N=N)c2ccccc21	4
Cc1noc(C)c1NC(=O)N(C)C[C@@H]1OCCCC[C@@H](C)Oc2ccc(NC(=O)Nc3ccc(C(F)(F)F)cc3)cc2C(=O)N([C@H](C)CO)C[C@@H]1C	-10[25 µM]
N#C[C@H]1[C@@H](c2ccccc2C2=CCCCC2)[C@H](CO)N1S(=O)(=O)c1ccccc1	11[25 µM]
COc1ccc(C(=O)/C=C/C(=O)N(CC(=O)NC2CCCCC2)Cc2ccc(F)cc2)c(O)c1	38*
Cc1cc(NC(=O)c2ccc(F)cc2)no1	-21
N#C[C@@H]1[C@@H](c2ccc(C#Cc3ccccc3F)cc2)[C@H](CO)N1C(=O)c1cccnc1	-24[25 µM]
CO[C@@H]1CN(C)C(=O)c2ccc(NC(=O)c3nc4ccccc4s3)cc2OC[C@H](C)N(Cc2cccnc2)C[C@H]1C	10[25 µM]
COc1ccccc1CN(C)C[C@H]1OCc2ccccc2-c2ccccc2C(=O)N([C@@H](C)CO)C[C@H]1C	-8[25 µM]
C[C@@H]1CN([C@H](C)CO)C(=O)c2cc(NS(=O)(=O)c3ccc(Cl)cc3)ccc2O[C@@H](C)CCCCO[C@H]1CN(C)Cc1ccc(Cl)c(Cl)c1	28
CC[n+]1c(/C=C2/C=C(C)CC(C)(C)C2)sc2ccc(OC)cc21	80*
Cc1ccc2cc(CN(Cc3ccco3)S(=O)(=O)c3c(C)ccc4nsnc34)c(=O)[nH]c2c1	8
O=C(Nc1ccccc1F)N1CCCCN2[C@H](CO)[C@H](c3ccc(/C=C/c4ccccc4)cc3)[C@H]2C1	89*[25 µM]
COc1ccc(C=Cc2ccc3ccccc3n2)c(OC)c1	49*
CC(NC(=O)c1ccco1)c1ccc(-n2ccnc2)cc1 (stereo not given)	1
SMILES	CD40 NFkB inh
S=C(NC1CC1)N1CCc2ccccc2C1	8
CC(=O)c1cc(-c2ccccc2)n(CC(=O)NCc2cccs2)c1C	54*
CN(C)C(=O)c1cccc(-c2ccc3c(c2)[C@@H]2[C@@H](CCN2C(=O)c2ccc4c(c2)OCO4)[C@@H](CO)N3)c1	-31[25 µM]
CCS(=O)(=O)N1CCC(C(=O)NCc2ccc(OC)cc2OC)CC1	9
Cc1c(C(=O)N2CCN(Cc3cccs3)CC2)oc2ccccc12	-2
NC1=C(Br)C(=O)c2ncccc2C1=O	70*
CCOC(=O)C1(Cc2ccc(OC)cc2)CCN(C(=O)CCN2CCCC2=O)CC1	-18
c1ccc(OCCOc2ccccc2-c2nnco2)cc1	-42
COc1cc(/C=C/c2ccc(OC)cc2OC)cc(OC)c1	-22[25 µM]
O=C(C1CCC1)N1CCc2cc(S(=O)(=O)N3CCCCC3)ccc21	+
CN1CCN(C(=O)C[C@H]2C[C@@H]3c4cc(NC(=O)NC5CCCCC5)ccc4O[C@@H]3[C@@H](CO)O2)CC1	-3
CCOc1ccc(/C=C/C(=O)N(CC)CC(=O)Nc2c(F)cccc2F)cc1OC	5
Cc1cnc(NC(=O)c2ccc(OCC3CCCO3)cc2)s1 (stereo not given)	80*
